CtBP-E1A blk – inhibitors of CtBP/E1A interaction | AlphaScreen GST-E1A/His-CtBP binding, 1536-well; hits give low values | 340,000 compounds, 0.49% hits | AID 651724 | activity change, % (concentration not given with the values); in the data active = activity change below about -65%; inconclusive = mostly about -30% to -63%
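In 5 uL wells, 23 nL compound meets equimolar GST-E1A and His-CtBP (5X stock 125 nM each) for 2 h, 37 °C. Beads (5X, 50 ug/mL) then 1 h, 37 °C, dark.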
Six1-Eya2 inh – inhibitors of human Six1/Eya2 interaction; AlphaScreen GST-Six1/His-Eya2 binding, biochemical; hits give low values; activity change, % (test concentration not listed); 360,000 compounds, 0.56% hits; in the data active = activity change below about -65%; inconclusive = mostly about -30% to -63%
Target sequence (O00167 whole entry, looked up): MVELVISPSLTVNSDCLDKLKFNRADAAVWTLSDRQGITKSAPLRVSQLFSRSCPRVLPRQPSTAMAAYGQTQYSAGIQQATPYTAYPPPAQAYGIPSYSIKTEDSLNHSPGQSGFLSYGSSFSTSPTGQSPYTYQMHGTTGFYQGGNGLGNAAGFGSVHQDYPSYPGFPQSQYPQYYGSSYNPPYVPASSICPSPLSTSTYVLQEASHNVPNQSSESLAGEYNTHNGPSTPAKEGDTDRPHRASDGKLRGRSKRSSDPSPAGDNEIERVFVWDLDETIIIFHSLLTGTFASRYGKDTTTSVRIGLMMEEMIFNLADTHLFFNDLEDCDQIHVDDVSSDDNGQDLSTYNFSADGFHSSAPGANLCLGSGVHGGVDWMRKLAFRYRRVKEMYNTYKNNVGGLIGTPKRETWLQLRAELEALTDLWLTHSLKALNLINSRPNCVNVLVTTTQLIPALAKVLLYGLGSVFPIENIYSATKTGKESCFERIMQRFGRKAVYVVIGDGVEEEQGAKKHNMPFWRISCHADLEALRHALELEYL
Target sequence (Q15475 whole entry, looked up): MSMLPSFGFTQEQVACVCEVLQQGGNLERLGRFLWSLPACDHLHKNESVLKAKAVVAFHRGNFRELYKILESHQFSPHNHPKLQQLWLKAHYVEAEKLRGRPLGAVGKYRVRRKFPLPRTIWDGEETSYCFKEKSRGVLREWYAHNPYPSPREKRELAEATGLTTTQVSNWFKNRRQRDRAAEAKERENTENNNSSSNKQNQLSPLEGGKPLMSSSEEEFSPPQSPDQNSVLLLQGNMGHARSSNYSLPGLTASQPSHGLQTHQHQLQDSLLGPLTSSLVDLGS
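Compounds are tested against tagged Six1 and Eya2 proteins bridged by glutathione donor and nickel acceptor beads; after a one-hour incubation at 37 °C without light, AlphaScreen emission is recorded.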
PKM2 activator – activators of human pyruvate kinase M2. purified PKM2, Kinase-Glo ATP luminescence, activation; response scale: 0% is enzyme alone, no compound. AID 1631. Potency, µM (series often up to 57.5 µM), inactives show top-dose activation, usual class: activators. P14618. 260,000 compounds, 0.34% hits; also: potency is read from the fitted curve at half-maximal effect; nearly all actives have a fitted effect of over 55% in size
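hPK-M2, >95% pure; 0.1 mM ADP / 0.5 mM PEP final; imidazole pH7.2 buffer w/ 7 mM MgCl2, 50 mM KCl; 1 h RT; Kinase-Glo lum. Intermediate enzyme activity for dual inhibitor/activator qHTS.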
RORgamma inh – inhibitors of mouse ROR gamma transcriptional activity; 310,000 compounds, 5.4% hits; AID 2551; Drosophila S2 Gal4-RORgamma UAS-luciferase reporter, 20 h; Potency, µM (highest dose often 53.6 µM), without a hit: at the highest dose activity change, negative = inhibition, actives largely listed as inhibitors; P51450; also: potency is read from the fitted curve at half-maximal effect; nearly all actives have a fitted effect of over 60% in size
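Stably transfected Drosophila Schneider cells are the test system, with ROR gamma fused to Gal4 and luciferase under UAS control; luminescence is read after 20 hr of 700 uM copper sulfate induction at ambient temperature.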
VP16 counter – counter-screen for ROR gamma inhibitors: Gal4-VP16 reporter. Drosophila S2 Gal4-VP16 UAS-luciferase, luminescence, 20 h. Potency, µM (top dose mostly 53.6 µM), without a hit: at the highest dose activity, negative = inhibition, most hits filed as inhibitors. 310,000 compounds, 3.5% hits;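 also: Gal4-VP16 expression switched on by copper sulfate through the metallothionein promoter; potency is read from the fitted curve at half-maximal effect; nearly all actives have a fitted effect of over 50% in size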
* = called active by the depositor; ? = inconclusive; . = no result shown; [ ] = another dose, or the depositor's remark. An excerpt weighted towards active compounds, which were near 5.6% of everything screened. Unless noted, calls follow the shape of the dose curve; as a rule, active = well fitted curve in the direction sought with a large enough effect; inconclusive = small, poorly fitted or top-dose-only effect, or another doubt; inactive = no such curve, though single readings can be large; an effect the other way counts as inactive or inconclusive. % is scaled to controls: 0 for no effect and ±100 for the full control effect.

SMILES	CtBP-E1A blk	Six1-Eya2 inh	PKM2 activator	RORgamma inh	VP16 counter
COc1ccc(S(=O)(=O)N2CCC(C(=O)NCCC(=O)Nc3ccc(Cl)cc3)CC2)cc1	-14	0	.	-1%	8%
Cc1ccc(C(=O)Nc2ncc(C)s2)s1	1	7	-16%	7.1µM*	?
CCCN(CC(=O)Nc1ccccc1C)C(=O)Cc1coc2cc(C)ccc12	-1	0	1%	17%	-11%
CSCCC(NC(=O)c1ccc(Cl)c([N+](=O)[O-])c1)C(=O)N1CCN(C/C=C/c2ccccc2)CC1 (stereo not drawn)	-24	-28	.	.	.
Cc1cc(C)cc(NS(=O)(=O)c2ccc(NC(=S)NC(=O)c3ccc(Br)o3)cc2)c1	-25	-8	1%	3.5µM*	7.9µM*
CCOC(=O)/C(C)=N/Nc1nc(-c2ccc(NC(C)=O)cc2)cs1	-4	-11	-8%	-15%	-16%
CC(NS(=O)(=O)OCC(Cl)(Cl)Cl)c1ccc(Br)cc1 (stereo not drawn)	10	-2	-19%	32%	-10%
Cc1ccc(C(=O)Nc2nccs2)cc1	-1	-3	-10%	?	-8%
COCCNC(=S)N/N=C(\C)c1ccc(Cl)c(Cl)c1Cl	0	-5	1%	4µM*	7.9µM*
CSc1ncccc1C(=O)Nc1ccc(S(=O)(=O)Nc2nccs2)cc1	1	1	9%	2%	0%
Cc1ccc(S(=O)(=O)N2CCCC(C(=O)NCc3ccccn3)C2)cc1 (stereo not drawn)	-2	9	-18%	69%	5%
Cc1ccccc1Nc1c(-c2ccccn2)nc2ccccn12	.	-91*	-2%	31%	-3%
Cc1[nH]c(C)c2c(=O)n(Cc3ccccc3Cl)ncc12	-6	0	.	.	.
N=c1oc2ccc3ccccc3c2cc1C(N)=S	.	-15	6%	6.3µM*	?
O=[N+]([O-])c1cncc([N+](=O)[O-])c1Nc1cccc(O)c1	-28	-28	-2%[11.5 µM]	?	11µM*
CC(C)NC1=C(Cl)C(=O)c2ccccc2C1=O	?	?	-7%	?	?
COc1ccc(CNC(=S)Nc2ccc(F)c(Cl)c2)cc1OC	0	-6	-1%	11µM*	-8%
O=C(N/N=C/C=C/c1ccccc1)c1cccs1	-3	4	4%	2.8µM*	2.8µM*
CC1CC1C(=O)Nc1nc(-c2cccs2)c(-c2cccs2)s1 (stereo not drawn)	8	-3	-1%	10µM*	12%
O=C(Nc1nnc([C@@H]2C[C@H](O)[C@@H](CO)O2)s1)c1ccc(Oc2ccccc2)cc1	-3	4	.	.	.
CN(C(=O)CN1C(=O)/C(=C/c2ccccc2Cl)SC1=S)C1CCS(=O)(=O)C1 (stereo not drawn)	1	-6	.	10µM*	?
Cc1ccc(C)c(N2CC(C(=O)Nc3cc(C)on3)CC2=O)c1 (stereo not drawn)	2	-1	.	1%	4%
COc1cc(CCCN2C(=O)C(=O)NC[C@@H]2CC2CCCCC2)cc(OC)c1OC	.	15	.	.	.
Cc1c(CN(C)C)c2c(n1Cc1ccccc1)C(=O)c1ccc(Br)cc1-2	?	-65*	-1%	?	-18%
COC(=O)c1cc(=O)n(CCc2ccccc2)c(=Nc2ccc(F)cc2)s1	-11	-8	7%	8.9µM*	-28%
SMILES	CtBP-E1A blk	Six1-Eya2 inh	PKM2 activator	RORgamma inh	VP16 counter
Cc1ccc2nc(-c3ccccc3)c(CN3CCSCC3)n2c1	-9	-9	6%	16µM*	-5%
O=C(NC(=S)N1CCCCC1)c1cccnc1	5	1	6%	0.71µM*	3.2µM*
CCn1c(-c2cccc(Br)c2)n[nH]c1=S	-14	5	1%	10µM*	7.1µM*
COc1cc(/C=C2\C(=O)ON=C2c2ccccc2)cc(Br)c1O	-1	-7	.	?	?
COc1cccc(NS(=O)(=O)c2ccc3c(c2)n(C)c(=O)c(=O)n3C)c1	1	-2	1.1µM*	25%	-17%
O=C1/C(=C/c2ccncc2)Cc2ccccc21	0	-1	.	.	.
CC1CCN(C2=C(NS(=O)(=O)c3ccccc3)C(=O)c3ccccc3C2=O)CC1	-85*	-72*	-6%	-3%	5%
N#Cc1ccccc1NC(=S)NC(=O)c1cccnc1	7	-11	-8%	.	.
CC(=O)N1c2ccc(S(=O)(=O)N3CCC(C(=O)NCCc4ccc(Cl)cc4)CC3)cc2CC1C (stereo not drawn)	-2	0	.	?	?
COc1ccccc1-c1cnn2c(NC3CCCC3)cc(C)nc12	40	11	.	10µM*	?
Cc1ccccc1NC(=S)NCc1ccccc1	0	0	0%	4µM*	11µM*
O=C(Nc1ccccc1C(=O)N/N=C/c1ccncc1)c1ccccc1	3	5	-84%	8.9µM*	?
Cc1cc(NC(=O)CSc2nnc(CNC(=O)c3ccc(C(C)(C)C)cc3)o2)no1	?	-76*	-1%	-14%	-1%
COc1ccc(CC(=O)N/N=C/c2ccc(C)s2)cc1	3	0	.	.	.
Cc1ccc(NC(=S)NNC(=O)c2cn(C)nc2C)cc1	-1	7	-2%	11µM*	-2%
COC(=O)[C@@H](c1ccccc1)N(C)S(=O)(=O)c1cccc(S(=O)(=O)N(C)[C@@H](C(=O)OC)c2ccccc2)c1	-2	-12	-3%	-34%	4%
S=C(N/N=C1\CCc2ccccc21)NC1CCCCC1	.	0	6%	1µM*	5.6µM*
CCNc1c(C(=O)O)ccc2c1C(=O)c1ccccc1C2=O	-1	-26	-45%	?	13µM*
O=C(N/N=C\c1cc(Br)cs1)C1COc2ccccc2O1 (stereo not drawn)	1	-1	8%	10µM*	?
CC(C)C(=O)Nc1ncc(C(F)(F)F)cc1Cl	10	-1	0%	8%	5%
O=C(CCn1cnc(-c2ccccc2)c1-c1ccccc1)N/N=C/c1ccc(O)cc1	-17	-11	-5%	45%	-7%
CCCOc1cccc(C2C(C(=O)c3cccs3)=C(O)C(=O)N2CCN2CCOCC2)c1 (stereo not drawn)	1	-3	.	-10%	-14%
COc1ccccc1NS(=O)(=O)c1cc(NC(=O)c2[nH]c(C)c(C(C)=O)c2C)ccc1N1CCOCC1	-17	-17	16µM*	0%	14%
CCCCn1c(NC(=O)c2ccccc2)c(C#N)c2nc3ccccc3nc21	13	8	3%	?	?
Fc1ccc2c(c1)C(c1ccncc1)=NNC(c1ccccc1)=N2	-8	-12	-10%	10µM*	?
O=C1C(Nc2ccccc2)=C(N2CCCCC2)C(=O)c2ccccc21	21	15	0%	40%	6%
CSc1nc(N)nc(SCC(=O)Nc2cccc(F)c2)c1C#N	3	9	1.4µM*	18%	-10%
